# Test results reported in PubChem BioAssay (EPA / NIEHS).
# Active and inactive are the calls of the source. Rule for the calls: active = hit-call score of the fitted dose curve at least 0.9, where 1 is the maximum; inactive = score below 0.9.
# Test: ATG_Sox_CIS: Attagene CIS-FACTORIAL HepG2 Assay for human SRY-box transcription factor (SOX) (AID 2282960)
# Conditions: HepG2 Attagene cis-factorial SOX reporter, mRNA; actives raise or lower the signal
# Protocol: ATG_CIS is a cell-based, multiplexed-readout assay that uses HepG2, a human liver cell line, with measurements taken at 24 hours after chemical dosing in a 24-well plate.ATG_Sox_CIS is one of 52 assay component(s) measured or calculated from the ATG_CIS assay. It is designed to make measurements of mRNA induction, a form of inducible reporter, as detected with fluorescence intensity signals by Reverse transcription polymerase chain reaction (RT-PCR) and Capillary electrophoresis technology.Data from the assay component ATG_Sox_CIS was analyzed into 1 assay endpoint. This assay endpoint, ATG_Sox_CIS, was analyzed with bidirectional fitting relative to DMSO as the negative control and baseline of activity. Using a type of inducible reporter, measures of mRNA for gain or loss-of-signal activity can be used to understand the reporter gene at the transcription factor-level as they relate to the gene SOX1. Furthermore, this assay endpoint can be referred to as a primary readout, because this assay has produced multiple assay endpoints where this one serves a reporter gene function. To generalize the intended target to other relatable targets, this assay endpoint is annotated to the dna binding intended target family, where the subfamily is HMG box protein.
# Human liver HepG2 cells are transiently transfected with multiple reporter transcription units (MRTUs) in 6-well plates using FuGene 6 reagent (Roche; 3 ml FuGene/1 mg DNA). The MRTU constructs are regulated by a cis-regulating element (promoter). […] A major difference between the CIS and TRANS system is that in CIS activities of endogenous TFs are measured, whereas the TRANS assay evaluates changes in activities of exogenous, chimeric NR-Gal4 proteins. […] At the end of 24 hour incubation, total RNA was isolated using TriZol reagent (Invitrogen). The isolated RNA is then reverse-transcribed using oligo(dT) primer and Mo-MLV reverse transcriptase (Invitrogen) with DNAse I (Ambion) treatment for 30 min. The one-tenth of the produced cDNA was amplified by PCR using Taq DNA polymerase (Invitrogen) and two reporter sequence-specific primers. The PCR products were fluorescently labeled by primer extension with 6-arboxyfluorescein (6-FAM) 5'-labeled reporter sequence-specific primer (2 min at 95 C, 20 s at 68 C and 10 min at 72 C) and these products were digested with 5U of HpaI (New England Biolabs) for 2h at 37 C. The fragments were purified using Qiaquick PCR columns (Qiagen), analyzed on an ABI 3130xL genetic analyzer (Applied Biosystems) with peak positions identified by using a set of X-rhodamine (ROX)-labeled MapMarker1000 molecular weight standards (BioVentures). The raw capillary electrophoresis data was processed using Attagraph software (Attagene).
SMILES,outcome,AC50
OC(O)(C(F)C(O)(O)C(F)(F)F)C(F)(F)F,inactive,
FC(F)(F)COC(OCC(F)(F)F)OCC(F)(F)F,inactive,
C=CCc1cc(S(=O)(=O)c2ccc(O)c(CC=C)c2)ccc1O,inactive,
O=C(Cl)C(F)(F)C(F)(F)C(F)(F)C(=O)Cl,inactive,
O=c1[nH]cnc2c1ncn2[C@H]1CC[C@@H](CO)O1,inactive,
NCC(F)(F)C(F)(F)C(F)(F)C(F)(F)F,inactive,
OC(CCl)CCl,inactive,
CCc1ccc(O)c(C(C)(C)C)c1,inactive,
Cn1cc[nH]c1=S,inactive,
OCc1c[nH]c2ccccc12,inactive,
CCCCCOC(C)=O,inactive,
COc1cc(C(C)C)c2c(c1)S(=O)(=O)N(COc1cc(=O)n3cccc(OCCN4CCCCC4)c3n1)C2=O,,4.26 µM (active)
CCCCC(CC)C(=O)OCCOCCOCCOC(=O)C(CC)CCCC (stereo not given),inactive,
COS(C)(=O)=O,inactive,
O=C(O)c1cccc(C[C@@H]2COc3ccc(OCc4nc5cc(F)ccc5s4)cc3[C@@H]2O)c1,inactive,
CCCCCCOC(=O)CC(CC(=O)OCCCCCC)(OC(=O)CCC)C(=O)OCCCCCC,inactive,
c1ccc2c(c1)-c1cccc3c1c-2cc1ccccc13,inactive,
CCCCCCCCN(C)C,inactive,
CCCCCCCCCCCCCCCCOS(=O)(=O)O,inactive,
c1ccc2cc3ccccc3cc2c1,inactive,

SMILES,outcome,AC50
OCCNCCO,inactive,
O=C(O)c1cccc(C(=O)O)c1,inactive,
CC(C)c1nnc2ccc(-c3ocnc3-c3cc(F)ccc3F)cn12,inactive,
S=P(N1CC1)(N1CC1)N1CC1,inactive,
O=C(O)[C@H](O)[C@@H](O)C(=O)O,inactive,
O=C(O)c1ccc2c(c1)nc(C(=O)NC1CCN(C3CC3)CC1)n2Cc1cc(-c2ccc(Cl)s2)on1,inactive,
CCCCCCCC/C=C\CCCCCCCC(=O)OC[C@@H](O)[C@H]1OC[C@H](O)[C@H]1O,inactive,
C[Si](C)(C)C(F)(F)C(F)(F)C(F)(F)F,inactive,
CCCCN1C(=O)[C@@H]([C@H](O)C2CCCCC2)NC(=O)C12CCN(Cc1ccc(Oc3ccc(C(=O)O)cc3)cc1)CC2,inactive,
OC(Cn1cncn1)(Cn1cncn1)c1ccc(F)cc1F,inactive,
c1ccc2ncccc2c1,inactive,
CCOc1ccc2[nH]cc(C(=O)NCc3ccccc3)c(=O)c2n1,inactive,
NC(=O)NN=Cc1ccc([N+](=O)[O-])o1,inactive,
OC[C@H]1O[C@@](CO)(O[C@H]2O[C@H](CO)[C@@H](O)[C@H](O)[C@H]2O)[C@@H](O)[C@@H]1O,inactive,
O=S1(=O)CCCO1,inactive,
O=S(=O)(O)CCC(F)(F)C(F)(F)C(F)(F)C(F)(F)C(F)(F)C(F)(F)F,inactive,
O=C(N[C@H](CO)[C@H](O)c1ccc([N+](=O)[O-])cc1)C(Cl)Cl,inactive,
CCCCCCCC1CCC(=O)O1 (stereo not given),inactive,
O=C1CN(N=Cc2ccc([N+](=O)[O-])o2)C(=O)N1,inactive,
NC(N)=O,inactive,
